Measured values from ChEMBL document CHEMBL3988442, “University of Dundee, Small-Polar-MMV Screening Library” (2021).
Screen size: about 48,000 compounds; about 13,000 (27%) showed an effect of 50% or more. Some of the results follow.

Each compound was assayed on Wolbachia pipientis (assay: Anti-Wolbachia Cell-Based Screen). Details: 5 µM.
Type: functional
Design: scale not given: in the data most compounds retested in dose-response had high values

Row | Compound | Percent Effect
1 | CC(C)Nc1ncnc2c1CCNCC2 | -5.966%
2 | CC(=O)N1CCn2c(-c3cccc(F)c3)cnc2C12CCNCC2.O=C(O)C(F)(F)F | 7.148%
3 | CN1CCN(c2cccc(NC(=O)NCc3csc(N(C)C)n3)c2)C1=O | -9.852%
4 | CCc1ncnc2c1CCN(S(=O)(=O)c1ccccc1)CC2 | 113.2%
5 | CN(C)C(=O)c1nnn(-c2ccc(Br)cc2)n1 | 110.9%
6 | O=C(C1=CCCCC1)N1CCO[C@H]2[C@H](Oc3ccccn3)CC[C@@H]21.O=C(O)C(F)(F)F | -5.477%
7 | CC(C)c1nc(O)c2nnn(C[C@@H]3CCCN(Cc4ccsc4)C3)c2n1 | 123.6%
8 | CC(C)c1noc(C2CCCN2C(=O)CN2CCc3ccccc32)n1 (stereo not drawn) | -3.468%
9 | CCc1cc(N[C@H]2CC[C@H](O)CC2)n2nc(C)c(C)c2n1 | -14.47%
10 | COc1ccc(F)c(CN2CCCC(c3cc(O)nc(C)n3)C2)c1 (stereo not drawn) | 108.4%
11 | COc1ccc(C(NC(=O)c2cccc[n+]2[O-])C2CC2)cc1 (stereo not drawn) | 3.052%
12 | Cc1ccc(C(=O)N2C[C@@H]3CC[C@H](C2)N(CC2CCC2)C3)s1 | -1.222%
13 | CCc1nccn1CCC(=O)N1CCCC1c1cncc(NC)n1 (stereo not drawn) | 72.9%
14 | CC1N(CC2CC2)C(=O)COC12CCN(C(=O)c1cscn1)CC2 (stereo not drawn) | -4.225%
15 | Cc1c[nH]nc1C1CN(c2ncccn2)CCO1 (stereo not drawn) | 139.2%
16 | CCCC(C)(C)NC(=O)CCN1CCOC1=O | 8.427%
17 | Cc1ccc(CN2CCC(Cc3nnc(CO)n3C)CC2)cc1C | -13.27%
18 | c1ccc(CN2CCC(NCCc3ccc4c(c3)CCO4)CC2)nc1 | 2.392%
19 | COc1cccc(CN2CCCC(c3nn(C)c4nccnc34)C2)c1.Cl (stereo not drawn) | 110.8%
20 | Cc1ccc(C)c(C(=O)CN2C(=O)c3ccccc3CS2(=O)=O)c1 | -17.22%
21 | CCn1c(CN(C)CC(=O)N(C)C)nc2c(F)cccc21 | -12.46%
22 | CN(C)CCCNC(=O)CNC(=O)N1CCc2c([nH]c3ccccc23)C1 | 22.94%
23 | O=c1[nH]nc(CNc2cncc(Br)c2)[nH]1 | -1.101%
24 | O=S1(=O)C[C@@H]2[C@H](C1)N(S(=O)(=O)N1CCCC1)CCN2Cc1ccccc1 | -24.95%
25 | Cc1ccc(C(=O)N2CCC3(CCCN(c4ccc(C)nn4)C3)C2)cn1 (stereo not drawn) | 4.152%
26 | CCn1ccnc1CN1CCCN(C(=O)c2cc(Cl)c[nH]2)CC1 | -1.253%
27 | CC(C)n1nc(Cn2cccn2)c2c1CN(CC1CCOC1)C2.O=C(O)C(F)(F)F (stereo not drawn) | -1.747%

Row | Compound | Percent Effect
28 | Cc1cc(CN(C)C(=O)NCc2cccc(N3CCCC3=O)c2)no1 | 2.405%
29 | COC(=O)C(NC(=O)c1ccc(N(C)C)nc1)c1ccccc1 (stereo not drawn) | 15.6%
30 | Cc1cnc(CNS(=O)(=O)CCC2CCCO2)o1 (stereo not drawn) | -9.077%
31 | CN(C)C(=O)CNC(=O)c1ccc2c(-c3nccs3)noc2c1 | -0.7255%
32 | CC(C)[C@H](NC(=O)c1cccc(CCC(C)(C)O)c1)C(N)=O | -12.73%
33 | Cc1cncc(C(=O)N2CCCC(C(=O)CCc3ccccc3)C2)c1 (stereo not drawn) | -18.81%
34 | CN(C)[C@@H]1COC[C@@H]2CN(Cc3ccc4c(c3)OCO4)C[C@@H]21.O=C(O)C(F)(F)F.O=C(O)C(F)(F)F | -14.92%
35 | COc1ccc2nnc(CCC(=O)Nc3nc(C)c(C)s3)n2n1 | 119%
36 | COCCN(Cc1nccs1)c1nc2c(s1)c(C)nn2C | -7.769%
37 | N#Cc1cccc(C(=O)NC2CCc3c(ccc(=O)n3CC3CC3)C2)c1 (stereo not drawn) | 110.8%
38 | Cc1ccccc1-n1cc(-c2ccnc(NC(CO)C(C)C)n2)cn1 (stereo not drawn) | -0.3825%
39 | COc1ccc2c(C)nc(N3CCN([C@H]4CCCC[C@@H]4O)CC3)nc2c1 | -5.01%
40 | COc1ccc(N2Cc3nc(=O)[nH]n3C2=O)cc1 | -10.45%
41 | CCCNC(=O)c1cc(OC)c(OC)cc1N(C)S(C)(=O)=O | -23.04%
42 | O=C(O)c1csc(S(=O)(=O)N2CCN(Cc3c(F)cccc3Cl)CC2)c1 | 1.307%
43 | Cc1noc(C)c1CN1CCCC1c1nc(-c2ccccc2)no1 (stereo not drawn) | -6.071%
44 | O=C(c1ccccn1)N1CCC2(CNS(=O)(=O)c3cnccc3O2)C1 (stereo not drawn) | 119.5%
45 | Cc1nn(C)c(N2CCOCC2)c1CNCC1CCS(=O)(=O)C1 (stereo not drawn) | -15.3%
46 | CCc1cccc2cc(CNCCCN3CCOCC3)c(=O)[nH]c12 | 109.4%
47 | O=C(NCCc1ccccc1)C1CCN(C(=O)Cn2cncn2)C1 (stereo not drawn) | 175.5%
48 | CNC(=O)C1CCCCN1C(=O)c1csc(-c2ccc(C)o2)n1 (stereo not drawn) | -2.315%
49 | Cc1ocnc1C(=O)N1CCN(Cc2ccccc2)[C@@H]2CS(=O)(=O)C[C@@H]21 | -1.53%
50 | CC(C)Oc1cc(N2CCC(N3CCC(O)CC3)CC2)nc(N)n1 | 11.59%
51 | COc1ccc(CC(=O)N2CCC(c3nnc4n3CCC4)CC2)cc1F | -6.133%
52 | Cc1ccc(N2CCCc3sc(C(=O)NCc4ccc(C)o4)nc32)nn1 | -0.9915%
53 | Cn1ccc(C(=O)N2CCc3[nH]nc(Nc4ccccc4)c3C2)n1 | 131.4%
